PubChem BioAssay (NCATS)
Inconclusive results are not listed. Where a call stands in place of a potency, no number is given. The source made the active and inactive calls. The call rests on the fitted dose curve.

assay: A High-Content qHTS Against Drug Library for the Identification of Small Molecules that Inhibit DYT1 Early Onset Primary Dystonia-Associated Cell Pathology (AID 1645839); conditions: HEK293 Flp-In EGFP-delE TorsinA, punctate imaging, 48 h; series mostly up to 46.1 µM
Source text: Nicole Calakos M.D., Ph.D.
Duke University School of Medicine, Durham, NC
In DYT1 dystonia due to delGAG in the TOR1A gene, there is a robust and widely replicated finding of TorsinA protein mislocalization caused when the mutant protein is in excess of the wildtype protein (1-7). Stable HEK293 cell lines were created that replicate this phenomenon. Inducible expression of an EGFP-hu delE TorsinA encoding cDNA causes pronounced punctate cellular distribution. […] This phenotypic difference in EGFP-huTorsinA fusion protein distribution serves as an indicator of cell pathology. […] RNAi screen results with the assay were validated in DYT1 patient cell phenotypes, intersected with a known dystonia gene, and led to discovery of new human genetic dystonia associations.
The bioassay described herein is a high-content image screen with two readouts. The "%pathology" readout is the primary qHTS data channel, while the "cellcount" is the counterscreen qHTS channel. Desired active compounds are those that show inhibition in %pathology channel but no activity or minimal toxicity in cellcount readout.
1. Kustedjo, K., Bracey, M.H., and Cravatt, B.F. (2000). […] J. Biol. Chem. 275, 27933 - 27939.
2. Bragg, D.C., Kaufman, C.A., Kock, N., and Breakefield, X.O. (2004). Inhibition of N-linked glycosylation prevents inclusion formation by the dystonia-related mutant form of torsinA. Mol. Cell. Neurosci. 27, 417 - 426.
3. Gonzalez-Alegre, P., and Paulson, H.L. (2004). Aberrant Cellular Behavior of Mutant TorsinA Implicates Nuclear Envelope Dysfunction in DYT1 Dystonia. J. Neurosci. 24, 2593 - 2601.
4. Goodchild, R.E., and Dauer, W.T. (2004). Mislocalization to the nuclear envelope: an effect of the dystonia-causing torsinA mutation. Proc. Natl. Acad. Sci. U. S. A. 101, 847 - 852.
5. Kock, N., Allchorne, A.J., Sena-Esteves, M., Woolf, C.J., and Breakefield, X.O. (2006). RNAi blocks DYT1 mutant torsinA inclusions in neurons. Neurosci. Lett. 395, 201 - 205.
6. Hewett, J.W., Nery, F.C., Niland, B., Ge, P., Tan, P., Hadwiger, P., Tannous, B.A., Sah, D.W.Y., and Breakefield, X.O. (2008). siRNA knock-down of mutant torsinA restores processing through secretory pathway in DYT1 dystonia cells. Hum. Mol. Genet. 17, 1436 - 1445.
7. Calakos, N., Patel, V.D., Gottron, M., Wang, G., Tran-Viet, K.N., Brewington, D., Beyer, J.L., Steffens, D.C., Krishnan, R.R., and Zuchner, S. (2010). Functional evidence implicating a novel TOR1A mutation in idiopathic, late-onset focal dystonia. J. Med. Genet. 47, 646 - 650.
8. Rittiner* JE, Caffall* ZF, Hernandez-Martinez R, Sanderson SM, Pearson JL, Tsukayama KK, Liu AY, Xiao C, Tracy S, Shipman MK, Hickey P, Johnson J, Scott B, Stacy M, Saunders-Pullman R, Bressman S, Simonyan K, Sharma N, Ozelius LJ, Cirulli ET, Calakos N. Functional Genomic Analyses of Mendelian and Sporadic Disease Identify Impaired eIF2alpha Signaling as a Generalizable Mechanism for Dystonia. Neuron. 2016 Dec 21;92(6):1238-1251. doi: 10.1016/j.neuron.2016.11.012. Epub 2016 Dec 8. PMID: 27939583; PMCID: PMC5320521.
High-content, High-throughput Drug Screening Assay
The TorsinA mislocalization assay was modified from the previously published assay to accommodate compound testing in 1536 well format.1 Briefly, Flp-In T-REx 293 cells from Invitrogen in which a single copy of a cDNA is recombined into a specific genomic locus was used to create tetracycline-inducible expression of cDNA encoding either EGFP-hTOR1A (WT) or EGFP-delE hTOR1A (DYT1). WT and DYT1 cells were diluted to a concentration of 2 x 10^5 cells/mL in reduced serum media (DMEM High Glucose containing 1% tetracycline-tested FBS, 2 mM L-Glutamine, and 1% Penicillin/Streptomycin). 4 µl of WT cells and 4 µl of DTY1 cells were added to column 1 and columns 2-48, respectively, of a poly-D-lysine-coated, low base, black, clear bottom 1536 well plate (Corning, Corning, NY) using the BioRAPTR FRD Microfluidic Workstation (Beckman Coulter, Indianapolis, IN). The final cell number was 800 cells/well. […]
Potency means the concentration at half of the fitted maximal effect.

SMILES	Potency
CC(C)(O)c1ccccc1CC[C@@H](SCC1(CC(=O)O)CC1)c1cccc(/C=C/c2ccc3ccc(Cl)cc3n2)c1	inactive
CCN(CC)C(=O)Nc1ccc(OCC(O)CNC(C)(C)C)c(C(C)=O)c1 (stereo not given)	inactive
O=S(=O)(O)NC1CCCCC1	inactive
C[C@]12C[C@H](O)[C@H]3[C@@H](CCC4=CC(=O)CC[C@@]43C)[C@@H]1CC[C@@H]2C(=O)CO	inactive
CN(C)CC[C@@H](c1ccc(Cl)cc1)c1ccccn1	inactive
CC1(C)Oc2ccc(C#N)cc2[C@@H](N2CCCC2=O)[C@@H]1O	inactive
CC(=O)Nc1ccc(/C=N/NC(N)=S)cc1	inactive
CC1(C)OC(=O)NC1=O	inactive
COc1ccc2cc1Oc1cc3c(cc1OC)CC[N+](C)(C)[C@H]3Cc1ccc(cc1)Oc1c(OC)c(OC)cc3c1[C@@H](C2)[N+](C)(C)CC3	inactive
Oc1cn2c(n1)Nc1ccc(Cl)c(Cl)c1C2	inactive
Cc1cccc(C)c1NC(=O)CN(CC(=O)O)CC(=O)O	inactive
O=C1N=C(O)CN1/N=C/c1ccc(-c2ccc([N+](=O)[O-])cc2)o1	inactive
O=c1[nH]cnc2c1ncn2[C@@H]1O[C@H](CO)[C@@H](O)[C@H]1O	inactive
N[C@H]1C(O)O[C@H](CO)[C@@H](O)[C@@H]1O (stereo not given in full)	inactive
Nc1cc(=O)[nH]c(N)n1	inactive
CC1=C(CC(=O)O)c2cc(F)ccc2/C1=C\c1ccc(S(C)=O)cc1 (stereo not given)	inactive
CN(C)CCN(Cc1ccccc1)c1ccccn1	inactive
O=C(O)c1ccccn1	inactive
CNC(=O)Oc1ccc2c(c1)[C@]1(C)CCN(C)[C@@H]1N2C	inactive
O=C(O)COc1nn(Cc2ccccc2)c2ccccc12	inactive

SMILES	Potency
O=c1cc[nH]c(=S)[nH]1	inactive
CCCCCCCCCCCCOS(=O)(=O)O	inactive
NC(=O)NC(=O)Cc1ccccc1	inactive
CN1[C@@H]2CC[C@H]1CC(OC(=O)C(O)c1ccccc1)C2 (stereo not given in full)	inactive
Nc1ccc(S(=O)(=O)Nc2ccccc2)cc1	inactive
NS(=O)(=O)c1cc2c(cc1C(F)(F)F)NC(Cc1ccccc1)NS2(=O)=O (stereo not given)	inactive
O=C(O)[C@@H]1CSCN1	inactive
CNCCC(Oc1ccc(C(F)(F)F)cc1)c1ccccc1 (stereo not given)	12.6 µM (active)
N[C@@H](CSCCCO)C(=O)O	inactive
CO/N=C(\C(=O)N[C@@H]1C(=O)N2C(C(=O)O)=C(CSc3nc(=O)c(O)nn3C)CS[C@H]12)c1csc(N)n1	inactive
CC(=O)NC(Cc1ccccc1)C(=O)O (stereo not given)	inactive
O=S(=O)(O)c1cc(I)c(O)c2ncccc12	inactive
O=Cc1ccccc1C=O	inactive
OCC(CO)N[C@H]1C[C@](O)(CO)[C@@H](O)[C@H](O)[C@H]1O	inactive
CCCCC(CC)COC(=O)c1ccccc1O (stereo not given)	inactive
CCCCc1ncc(/C=C(\Cc2cccs2)C(=O)O)n1Cc1ccc(C(=O)O)cc1	inactive
CCCOC(=O)c1ccccc1	inactive
Cc1cc2c(cc1S(N)(=O)=O)S(=O)(=O)CCC2	inactive
CNCC(O)c1ccc(O)c(O)c1 (stereo not given)	inactive
CC(C)(C)C(=O)NCCCC(=O)O	inactive
